Laboratory results as given in ChEMBL document CHEMBL1961873, “Compounds: GSK PKIS; Assays: Nanosyn kinase panel” (2012).

Key:
[1] = tested on: Tyrosine-protein kinase ABL1 (Homo sapiens), P00519 [T315I]; conditions: at 1 µM
[2] = tested on: Tyrosine-protein kinase ABL1 (Homo sapiens), P00519 [Y253F]; conditions: at 0.1 µM
[3] = tested on: Tyrosine-protein kinase ABL1 (Homo sapiens), P00519 [Y253F]; conditions: at 1 µM
[4] = biological target: Tyrosine-protein kinase ABL1 (Homo sapiens) (UniProt P00519); conditions: at 0.1 µM
[5] = biological target: Tyrosine-protein kinase ABL1 (Homo sapiens) (UniProt P00519); conditions: at 1 µM
[6] = biological target: ALK tyrosine kinase receptor (Homo sapiens) (UniProt Q9UM73); conditions: at 0.1 µM
[7] = biological target: ALK tyrosine kinase receptor (Homo sapiens) (UniProt Q9UM73); conditions: at 1 µM
[8] = biological target: Tyrosine-protein kinase ABL2 (Homo sapiens) (UniProt P42684); conditions: at 0.1 µM
[9] = biological target: Tyrosine-protein kinase ABL2 (Homo sapiens) (UniProt P42684); conditions: at 1 µM
[10] = biological target: Tyrosine-protein kinase receptor UFO (Homo sapiens) (UniProt P30530); conditions: at 0.1 µM
[11] = biological target: Tyrosine-protein kinase receptor UFO (Homo sapiens) (UniProt P30530); conditions: at 1 µM
[12] = biological target: Tyrosine-protein kinase Blk (Homo sapiens) (UniProt P51451); conditions: at 0.1 µM
[13] = biological target: Tyrosine-protein kinase Blk (Homo sapiens) (UniProt P51451); conditions: at 1 µM
[14] = biological target: T1, Cytoplasmic tyrosine-protein kinase BMX (Homo sapiens) (UniProt P51813); conditions: at 0.1 µM
T1 sequence (whole entry): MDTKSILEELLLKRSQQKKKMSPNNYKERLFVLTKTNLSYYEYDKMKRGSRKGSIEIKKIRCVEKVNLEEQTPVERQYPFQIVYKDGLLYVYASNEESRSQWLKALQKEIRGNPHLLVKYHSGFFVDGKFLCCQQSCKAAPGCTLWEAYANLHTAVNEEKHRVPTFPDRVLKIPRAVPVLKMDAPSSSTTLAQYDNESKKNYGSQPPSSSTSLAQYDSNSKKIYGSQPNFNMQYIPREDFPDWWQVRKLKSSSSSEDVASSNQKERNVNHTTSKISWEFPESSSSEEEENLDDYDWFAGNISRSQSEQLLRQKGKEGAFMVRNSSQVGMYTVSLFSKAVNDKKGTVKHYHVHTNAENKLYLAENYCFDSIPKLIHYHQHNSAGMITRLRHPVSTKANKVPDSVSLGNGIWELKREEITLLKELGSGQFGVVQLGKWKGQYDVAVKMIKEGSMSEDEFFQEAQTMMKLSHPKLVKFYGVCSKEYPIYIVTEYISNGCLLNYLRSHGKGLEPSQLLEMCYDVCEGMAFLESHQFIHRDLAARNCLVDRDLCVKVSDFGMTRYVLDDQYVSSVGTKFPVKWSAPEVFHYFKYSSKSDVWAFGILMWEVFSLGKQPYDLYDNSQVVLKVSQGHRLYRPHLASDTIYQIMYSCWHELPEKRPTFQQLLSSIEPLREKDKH

[15] = biological target: T1, Cytoplasmic tyrosine-protein kinase BMX (Homo sapiens); conditions: at 1 µM
[16] = biological target: Protein-tyrosine kinase 6 (Homo sapiens) (UniProt Q13882); conditions: at 0.1 µM
[17] = biological target: Protein-tyrosine kinase 6 (Homo sapiens) (UniProt Q13882); conditions: at 1 µM
[18] = biological target: Tyrosine-protein kinase BTK (Homo sapiens) (UniProt Q06187); conditions: at 0.1 µM
[19] = biological target: Tyrosine-protein kinase BTK (Homo sapiens) (UniProt Q06187); conditions: at 1 µM
[20] = biological target: Tyrosine-protein kinase CSK (Homo sapiens) (UniProt P41240); conditions: at 0.1 µM;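 further: value given is the averaged percent inhibition of CSK kinase activity, from the GSK PKIS kinase inhibitor set screening panel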
Tyrosine-protein kinase CSK (Homo sapiens), sequence (P41240 2-450 limits assumed): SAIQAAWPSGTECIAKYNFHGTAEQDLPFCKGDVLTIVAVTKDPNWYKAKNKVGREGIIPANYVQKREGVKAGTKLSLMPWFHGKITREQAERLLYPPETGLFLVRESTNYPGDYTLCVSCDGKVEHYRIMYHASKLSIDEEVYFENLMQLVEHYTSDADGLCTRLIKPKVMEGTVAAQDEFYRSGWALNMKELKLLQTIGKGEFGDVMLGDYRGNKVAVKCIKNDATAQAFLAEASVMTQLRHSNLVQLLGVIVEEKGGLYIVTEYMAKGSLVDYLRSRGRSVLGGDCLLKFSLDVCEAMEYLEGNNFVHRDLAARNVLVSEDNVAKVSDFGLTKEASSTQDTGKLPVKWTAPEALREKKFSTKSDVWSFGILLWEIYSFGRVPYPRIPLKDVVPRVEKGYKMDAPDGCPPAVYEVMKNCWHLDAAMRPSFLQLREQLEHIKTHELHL

Tyrosine-protein kinase ABL2 (Homo sapiens), sequence (P42684 whole entry): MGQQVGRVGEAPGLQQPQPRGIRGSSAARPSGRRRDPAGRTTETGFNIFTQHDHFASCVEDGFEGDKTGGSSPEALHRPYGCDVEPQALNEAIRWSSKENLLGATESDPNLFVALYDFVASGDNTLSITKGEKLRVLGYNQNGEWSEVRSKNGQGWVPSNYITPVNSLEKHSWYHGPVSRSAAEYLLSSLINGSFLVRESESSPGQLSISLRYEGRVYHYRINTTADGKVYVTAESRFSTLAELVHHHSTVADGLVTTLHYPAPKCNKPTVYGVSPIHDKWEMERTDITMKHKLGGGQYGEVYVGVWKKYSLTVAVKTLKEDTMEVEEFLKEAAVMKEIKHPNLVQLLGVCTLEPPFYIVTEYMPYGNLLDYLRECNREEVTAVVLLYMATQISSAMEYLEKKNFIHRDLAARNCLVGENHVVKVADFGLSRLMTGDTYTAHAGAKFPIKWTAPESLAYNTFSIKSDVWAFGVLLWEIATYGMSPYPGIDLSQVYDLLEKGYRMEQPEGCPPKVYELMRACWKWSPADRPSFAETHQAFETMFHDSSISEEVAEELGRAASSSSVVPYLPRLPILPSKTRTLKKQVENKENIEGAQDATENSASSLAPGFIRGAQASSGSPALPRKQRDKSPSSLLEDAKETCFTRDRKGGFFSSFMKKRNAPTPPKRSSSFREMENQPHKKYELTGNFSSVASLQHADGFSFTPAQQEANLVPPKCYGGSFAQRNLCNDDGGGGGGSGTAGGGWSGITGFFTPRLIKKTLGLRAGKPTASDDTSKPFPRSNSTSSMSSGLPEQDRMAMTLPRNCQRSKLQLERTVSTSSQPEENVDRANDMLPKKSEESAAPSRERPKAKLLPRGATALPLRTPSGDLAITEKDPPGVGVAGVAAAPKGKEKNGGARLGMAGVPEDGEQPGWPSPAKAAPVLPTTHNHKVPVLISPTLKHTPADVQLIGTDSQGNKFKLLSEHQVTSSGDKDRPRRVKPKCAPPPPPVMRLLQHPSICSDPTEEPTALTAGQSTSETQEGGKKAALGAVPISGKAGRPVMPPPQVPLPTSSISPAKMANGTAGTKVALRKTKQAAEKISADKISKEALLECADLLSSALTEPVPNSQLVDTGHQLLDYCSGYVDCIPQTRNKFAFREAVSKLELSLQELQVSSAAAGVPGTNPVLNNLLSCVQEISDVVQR
Tyrosine-protein kinase Blk (Homo sapiens), sequence (P51451 2-505 limits assumed): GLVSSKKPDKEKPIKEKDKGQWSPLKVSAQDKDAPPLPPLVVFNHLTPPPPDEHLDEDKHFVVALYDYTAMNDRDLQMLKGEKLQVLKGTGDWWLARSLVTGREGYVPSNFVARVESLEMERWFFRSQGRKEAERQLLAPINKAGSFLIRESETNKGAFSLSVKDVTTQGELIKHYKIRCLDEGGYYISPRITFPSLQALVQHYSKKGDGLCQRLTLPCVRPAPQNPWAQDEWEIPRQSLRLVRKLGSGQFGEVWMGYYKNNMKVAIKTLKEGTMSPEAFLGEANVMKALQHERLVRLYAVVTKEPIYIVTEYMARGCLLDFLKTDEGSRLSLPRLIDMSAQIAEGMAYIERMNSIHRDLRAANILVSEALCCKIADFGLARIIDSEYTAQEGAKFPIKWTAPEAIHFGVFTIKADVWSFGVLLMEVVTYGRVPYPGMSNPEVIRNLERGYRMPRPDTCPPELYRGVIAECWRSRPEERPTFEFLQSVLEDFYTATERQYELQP
Tyrosine-protein kinase BTK (Homo sapiens), sequence (Q06187 whole entry): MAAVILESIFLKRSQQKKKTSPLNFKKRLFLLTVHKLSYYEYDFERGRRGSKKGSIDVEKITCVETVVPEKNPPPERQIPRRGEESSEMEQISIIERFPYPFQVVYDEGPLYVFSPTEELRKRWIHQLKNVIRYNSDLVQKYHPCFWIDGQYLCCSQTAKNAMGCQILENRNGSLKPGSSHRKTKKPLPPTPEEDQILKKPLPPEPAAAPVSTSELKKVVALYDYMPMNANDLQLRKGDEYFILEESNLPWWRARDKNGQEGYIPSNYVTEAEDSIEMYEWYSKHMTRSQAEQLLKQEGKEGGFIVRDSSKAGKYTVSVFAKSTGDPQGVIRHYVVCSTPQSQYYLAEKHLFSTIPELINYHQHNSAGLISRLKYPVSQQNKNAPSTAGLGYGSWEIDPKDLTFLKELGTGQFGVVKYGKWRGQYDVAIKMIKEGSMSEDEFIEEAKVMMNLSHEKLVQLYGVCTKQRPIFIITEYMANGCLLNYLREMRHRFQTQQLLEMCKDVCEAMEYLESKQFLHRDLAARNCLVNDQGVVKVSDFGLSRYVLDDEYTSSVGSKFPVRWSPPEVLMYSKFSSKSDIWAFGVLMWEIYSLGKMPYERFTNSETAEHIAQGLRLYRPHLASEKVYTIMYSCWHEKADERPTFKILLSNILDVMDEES
ALK tyrosine kinase receptor (Homo sapiens), sequence (Q9UM73 19-1620 limits assumed): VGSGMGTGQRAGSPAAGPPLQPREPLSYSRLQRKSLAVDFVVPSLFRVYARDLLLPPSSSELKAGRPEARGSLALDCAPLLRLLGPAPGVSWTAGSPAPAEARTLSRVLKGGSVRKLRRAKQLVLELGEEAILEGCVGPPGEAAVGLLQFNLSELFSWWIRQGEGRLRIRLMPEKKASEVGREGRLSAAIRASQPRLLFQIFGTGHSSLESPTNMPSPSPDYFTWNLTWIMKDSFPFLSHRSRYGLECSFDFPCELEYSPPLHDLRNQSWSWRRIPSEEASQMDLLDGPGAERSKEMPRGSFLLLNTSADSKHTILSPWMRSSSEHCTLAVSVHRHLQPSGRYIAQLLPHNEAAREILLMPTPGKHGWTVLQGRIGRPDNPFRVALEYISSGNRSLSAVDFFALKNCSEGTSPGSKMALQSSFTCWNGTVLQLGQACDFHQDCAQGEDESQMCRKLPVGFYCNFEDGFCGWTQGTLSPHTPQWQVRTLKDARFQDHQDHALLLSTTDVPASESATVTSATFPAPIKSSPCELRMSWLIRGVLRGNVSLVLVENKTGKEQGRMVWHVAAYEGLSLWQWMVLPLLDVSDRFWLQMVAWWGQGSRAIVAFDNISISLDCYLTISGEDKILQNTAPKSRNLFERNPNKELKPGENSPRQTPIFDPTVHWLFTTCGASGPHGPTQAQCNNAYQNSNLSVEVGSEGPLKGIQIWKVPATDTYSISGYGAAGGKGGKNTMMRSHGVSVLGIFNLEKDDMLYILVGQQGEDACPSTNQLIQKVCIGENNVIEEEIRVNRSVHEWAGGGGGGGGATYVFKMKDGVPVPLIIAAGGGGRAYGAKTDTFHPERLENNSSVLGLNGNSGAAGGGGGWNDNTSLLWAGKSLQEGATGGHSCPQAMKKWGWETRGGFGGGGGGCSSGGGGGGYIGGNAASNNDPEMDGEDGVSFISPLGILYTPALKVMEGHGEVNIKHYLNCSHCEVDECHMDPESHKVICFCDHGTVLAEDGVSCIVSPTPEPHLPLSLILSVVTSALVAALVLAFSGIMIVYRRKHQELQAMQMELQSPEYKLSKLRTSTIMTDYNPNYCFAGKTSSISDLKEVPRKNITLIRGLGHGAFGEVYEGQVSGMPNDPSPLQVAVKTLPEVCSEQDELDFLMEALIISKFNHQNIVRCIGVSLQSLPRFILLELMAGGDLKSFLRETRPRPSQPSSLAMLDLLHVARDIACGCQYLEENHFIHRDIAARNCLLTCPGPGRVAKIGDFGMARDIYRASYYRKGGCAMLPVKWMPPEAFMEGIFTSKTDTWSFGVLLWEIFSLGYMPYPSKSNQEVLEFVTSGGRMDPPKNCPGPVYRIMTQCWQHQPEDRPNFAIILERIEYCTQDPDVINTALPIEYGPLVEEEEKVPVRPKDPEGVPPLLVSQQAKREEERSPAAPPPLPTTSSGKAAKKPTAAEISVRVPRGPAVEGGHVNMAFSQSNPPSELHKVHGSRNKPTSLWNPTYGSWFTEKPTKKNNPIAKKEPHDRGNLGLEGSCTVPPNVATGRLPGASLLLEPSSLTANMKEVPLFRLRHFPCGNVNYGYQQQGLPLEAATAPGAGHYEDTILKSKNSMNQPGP
Protein-tyrosine kinase 6 (Homo sapiens), sequence (Q13882 whole entry, looked up): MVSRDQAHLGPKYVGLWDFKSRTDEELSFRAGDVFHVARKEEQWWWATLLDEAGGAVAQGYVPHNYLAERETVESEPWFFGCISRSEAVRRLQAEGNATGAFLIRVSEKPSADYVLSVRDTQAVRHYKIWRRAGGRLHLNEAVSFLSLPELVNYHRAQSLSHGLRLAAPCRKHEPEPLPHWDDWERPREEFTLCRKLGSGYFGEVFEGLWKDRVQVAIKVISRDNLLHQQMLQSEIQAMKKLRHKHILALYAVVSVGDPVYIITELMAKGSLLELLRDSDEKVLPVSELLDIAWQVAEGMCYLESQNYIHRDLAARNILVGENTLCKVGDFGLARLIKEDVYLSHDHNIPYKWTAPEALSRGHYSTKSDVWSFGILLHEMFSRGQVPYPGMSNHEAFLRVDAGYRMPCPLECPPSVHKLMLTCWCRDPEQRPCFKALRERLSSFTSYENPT

| Structure (SMILES) | inhibition [1] | inhibition [2] | inhibition [3] | inhibition [4] | inhibition [5] | inhibition [6] | inhibition [7] | inhibition [8] | inhibition [9] | inhibition [10] | inhibition [11] | inhibition [12] | inhibition [13] | inhibition [14] | inhibition [15] | inhibition [16] | inhibition [17] | inhibition [18] | inhibition [19] | inhibition [20] |
| --- | --- | --- | --- | --- | --- | --- | --- | --- | --- | --- | --- | --- | --- | --- | --- | --- | --- | --- | --- | --- |
| COc1ccc(-c2nn3ncccc3c2-c2ccnc(Nc3ccc(F)c(F)c3)n2)cc1 | 16.6% | 5.29% | 17.1% | 3.82% | 14.7% | 2.49% | 8.04% | 2.7% | 11.9% | -1.84% | -3.4% | 3.7% | 7.65% | 6.68% | 6.9% | 9.68% | 46.2% | 0.77% | 0.68% | 4.89% |
| CCS(=O)(=O)c1ccc(OC)c(Nc2ncc(-c3cccc(C(C)=O)c3)o2)c1 | 8.41% | 25.4% | 72.3% | 13.4% | 60.2% | 2.32% | 2.87% | 13% | 60.8% | -3.14% | -3.61% | 4.6% | 35.6% | -2.05% | 15.7% | 4.59% | 18.7% | 2.71% | 8.89% | 2.68% |
| CNC(=O)c1sc(-n2cnc3cc(OC)c(OC)cc32)cc1OCc1ccccc1C(F)(F)F | 4.16% | 2.46% | 10.3% | 8.39% | 17.2% | 3.52% | 5.76% | 5.79% | 13.2% | -4.3% | -2.36% | 3.39% | 7.51% | 4.57% | 2.17% | 0.08% | 2.98% | 0.62% | 3.2% | 3.42% |
| CC1=C(C(=O)Nc2ccc3[nH]ncc3c2)C(c2ccc(F)cc2)N=C(c2ccc(C(F)(F)F)nc2)N1 (stereo not given) | 2.27% | 3.86% | 2.79% | 3.97% | 10.4% | 4.23% | 4.29% | 3.72% | 8.41% | -1.91% | -0.71% | 2.98% | 3.72% | -0.04% | 3.01% | 2.13% | 3.49% | 0.06% | 0.16% | 1.42% |
| COc1ccc2ncn(-c3cc(O[C@H](C)c4ccccc4C(F)(F)F)c(C(N)=O)s3)c2c1 | 0.84% | -1.93% | -0.53% | 0.27% | 9.42% | -0.81% | 2.16% | 4.37% | 2.94% | 0.07% | 1.8% | -0.74% | 2.3% | -0.1% | 1.93% | -0.2% | -0.61% | -0.76% | -0.74% | -1.23% |
| N#Cc1cccc(Nc2ncc(-c3ccccc3)o2)c1 | 10.4% | 4.28% | 21.7% | 3.9% | 20.6% | 1.63% | 2.63% | 4.38% | 20.3% | -2.1% | -1.77% | 2.28% | 5.45% | 5.35% | 3.56% | 3.51% | 3.45% | 1.01% | -0.7% | 2.15% |
| Cc1cc(O)cc(C)c1/C=C/c1cncc(C(N)=O)c1 | 7.26% | 27.8% | 73.6% | 15.1% | 66% | 3.62% | 4.41% | 12.2% | 59.3% | -2.07% | -0.54% | 3.77% | 23% | 5.58% | 37.5% | 22.2% | 72.8% | -0.17% | 2.64% | 4.27% |
| CS(=O)(=O)CCNCc1ccc(-c2ccc3ncnc(Nc4ccc(OCc5cccc(C(F)(F)F)c5)cc4)c3c2)o1 | 2.39% | 2.96% | 3.54% | 6.46% | 8.69% | 3% | 5.12% | 4.21% | 8.35% | -6.74% | -5.12% | 2.51% | 6.32% | 3.21% | 6.44% | 2.67% | 3.19% | -2.4% | 0.46% | 2.05% |
| Fc1ccc(Nc2nccc(-c3c(-c4ccc(C(F)(F)F)cc4)nn4ncccc34)n2)cc1F | 0.93% | 3.58% | 2.19% | 5.29% | 5.12% | 3.18% | 6.53% | 3.43% | 4.03% | -5.49% | -7.82% | 2.43% | 2.03% | 0.77% | 5.09% | 3.39% | 0.92% | 1.62% | 0.94% | 1.84% |
| CCN1CCC(C(=O)Nc2n[nH]c3nnc(-c4cccc(F)c4F)cc23)CC1 | 1.7% | -0.98% | -1.38% | 0.49% | 0.51% | 0.15% | 1.71% | 1.05% | 1.43% | 1.6% | 2.22% | 0.62% | 2.33% | -0.1% | 1.04% | -0.63% | -0.63% | 0% | -0.5% | 2.49% |
| COC(=O)Nc1nc2cc(Oc3ccc(NC(=O)Nc4ccccc4)cc3)ccc2[nH]1 | 31.3% | 6.49% | 18.9% | 5.66% | 11.3% | 1.19% | 2.23% | 9.07% | 16.8% | -7.01% | -3.64% | 2.65% | 3.63% | 3.17% | 3.73% | 1.45% | 2.78% | 0.55% | 0.58% | 4.95% |
| CN1CCC(n2cnc(-c3ccc(F)cc3)c2-c2ccnc(NCCO)n2)CC1 | 6.42% | 2.79% | 4.11% | 3.67% | 6.5% | 3.71% | 5.43% | 3.07% | 2.99% | -4.58% | -5.39% | 3.74% | 2.11% | -6.22% | 4.95% | 3.29% | 6.89% | 0.96% | 0.09% | 7.33% |
| CS(=O)(=O)CCNCc1ccc(-c2ccc3ncnc(Nc4ccc(OCc5ccccc5)cc4)c3c2)o1 | 4.95% | 2.39% | 4.13% | 5.38% | 5.59% | 2.33% | 2.76% | 2.73% | 4.87% | -3.92% | -1.88% | 3.85% | 14.1% | 3.59% | 8.85% | 2.05% | 13.7% | 0.51% | 6.4% | 5.85% |
